# The whole screen tested about 220,000 compounds, of which about 2,000 (0.91%) were called active. Not shown: some 2% with an inconclusive outcome. No stated cut-off is given here; in the data, inconclusive means inhibition above about 80% without an active follow-up result; inactive means below that; test concentration not stated here. These entries were drawn from the full list. Entries with a potency or affinity are not part of this list.
# Test: M. tuberculosis H37Rv growth inhibitors, H37Rv strain (AID 1626);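 further: bacteria incubated seven days before Alamar blue readout; 0% = bacteria only wells and 100% = bacteria with antibiotic wells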
# Conditions: hits give high values, concentration not given here
row,Structure (SMILES),inhibition
1,CC(OC(=O)c1ccc(Cl)c(S(=O)(=O)Nc2ccc(F)cc2)c1)C(=O)NC(N)=O (centres undefined),-1.89% (inactive)
2,CCn1c(NN=O)nc2ccccc21,3.63% (inactive)
3,CC(=O)C1=C(C)NC(=O)NC1c1cccs1 (centres undefined),-8.1% (inactive)
4,COc1cc(/C=C(\C#N)c2ccccn2)ccc1OCC(=O)Nc1ccc(Br)cc1,-1.03% (inactive)
5,C#CC1(NC(=O)NC(C)(C)C)CCCCC1,2.25% (inactive)
6,COc1ccccc1NC(=O)COC(=O)c1cnc(C)cn1,0.5% (inactive)
7,CCc1cc(C(c2cccc(OC)c2)N2CCOCC2)c(NC(=O)c2ccccc2)s1 (centres undefined),2.32% (inactive)
8,CCOC(=O)C1(CC/C(C)=N\NC(N)=O)CC(C)(C)OC1=O (centres undefined),-7.16% (inactive)
9,Cc1nnc(C)n1/N=C/c1cccc(Oc2ccccc2)c1,5.69% (inactive)
10,COC(=O)c1ccsc1NC(=O)C1=COCCO1,2.57% (inactive)
11,CNc1nc(C23CC4CC(CC(C4)C2)C3)cs1,2.54% (inactive)
12,O=C(NCc1ccccc1)C(=O)Nc1nc(C23CC4CC(CC(C4)C2)C3)cs1,6.64% (inactive)
13,CCn1c(SCC(=O)Nc2ccccc2C(=O)OC)nnc1-c1cccc(C)c1,-2.01% (inactive)
14,CN(C)CCCn1c(NC(=O)C2CCCCC2)nc2ccccc21,3.22% (inactive)
15,O=C(Nc1nc2ccccc2n1CCN1CCCCC1)C1CCCCC1,4.2% (inactive)
16,CCCCn1c(NC(=S)Nc2ccccc2)nc2ccccc21,9.5% (inactive)
17,O=C(Nc1nc2ccccc2n1CCN1CCCC1)C1CCCCC1,-3.71% (inactive)
18,O=C(Cc1ccccc1)Nc1cccc(N2CCCC2)c1,2.44% (inactive)
19,Cc1nnc(NN)n(N)c1=O,-3.11% (inactive)
20,CCCCOc1ccc(C(=O)N/C(=C/C=C/c2ccccc2)C(=O)O)cc1,-8.39% (inactive)
21,O=C(N/C(=C/C=C\c1ccccc1)C(=O)N1CCOCC1)c1ccc(Br)cc1,64.4% (inactive)
22,CCC(=O)Nc1ccc(NC(=S)NC(=O)c2cc3ccccc3o2)cc1,15.4% (inactive)
23,Cc1ccc(S(=O)(=O)NCC(=O)N(CC(=O)NCC2CCCO2)Cc2ccco2)cc1 (centres undefined),11.1% (inactive)
24,COc1ccc(C(=O)c2ccc(N3CCOCC3)c([N+](=O)[O-])c2)cc1,-2.74% (inactive)
25,O=C(OCC(=O)N1CCOCC1)c1ccc(N2CCOCC2)c([N+](=O)[O-])c1,-0.57% (inactive)

row,Structure (SMILES),inhibition
1,O=[N+]([O-])c1cc(Cl)ccc1N1CCOCC1,-3.75% (inactive)
2,Cc1ccc(OC(=O)c2ccc(N3CCOCC3)c([N+](=O)[O-])c2)cc1,54.1% (inactive)
3,O=C(O)c1ccccc1C(=O)c1ccc(N2CCOCC2)c([N+](=O)[O-])c1,3.64% (inactive)
4,O=C(Nc1ccccc1N1CCOCC1)c1ccc(N2CCOCC2)c([N+](=O)[O-])c1,6.98% (inactive)
5,Cc1sc(NC(=O)CSc2nnc(-c3ccccc3)o2)c(C#N)c1C,-2.26% (inactive)
6,CCOc1ccc(NC(=O)CC2SC(N)=NC2=O)c([N+](=O)[O-])c1 (centres undefined),2.3% (inactive)
7,COC(=O)c1ccc(NC(=O)CN2C(=O)C3C4C=CC(C4)C3C2=O)cc1 (centres undefined),1.35% (inactive)
8,O=C(CCNc1cc(Cl)cc(Cl)c1)c1cccs1,74.2% (inactive)
9,Cc1ccc(NC(=O)CCC(=O)c2cccs2)cc1,1.21% (inactive)
10,COc1ccc(C(=O)CNc2ccccc2CO)cc1,-0.7% (inactive)
11,COc1ccc(C(=O)CCNc2cccc(Cl)c2)cc1,10.7% (inactive)
12,CCCOc1ccc(C(=O)CCNc2ccc(C)c(Cl)c2)cc1,69.1% (inactive)
13,Cc1ccc(NC(=O)COC(=O)CCC(=O)c2cccs2)cc1,-6.9% (inactive)
14,Cc1ccc(NCCC(=O)c2cccs2)cc1C,74.8% (inactive)
15,COc1ccc(C(=O)CNc2ccccc2C#N)cc1,3.5% (inactive)
16,CCOc1ccc(-c2nn(-c3ccccc3)cc2/C=C2\SC(=S)N(Cc3ccco3)C2=O)cc1,-2.18% (inactive)
17,COc1ccccc1C1=NC(c2ccc(C)cc2)N=C1C (centres undefined),7.88% (inactive)
18,COc1ccc(N2C(=O)C3NN=C(C(=O)OCc4ccccc4)C3C2=O)cc1 (centres undefined),1.18% (inactive)
19,Cc1cccc(NC(=S)N(CCN(C)C)Cc2cc3cccc(C)c3[nH]c2=O)c1,12.2% (inactive)
20,CSC1=NC(C)(C)C=C(/C=C/c2ccc(Cl)cc2)N1,-4.38% (inactive)
21,Cc1c(C(=O)N2CCN(C)CC2)oc2ccc(S(=O)(=O)N3CCOCC3)cc12,-4.68% (inactive)
22,Cc1cc(C(=O)NC(C)c2ccncc2)no1 (centres undefined),-9.57% (inactive)
23,CCn1c2c(c(C)cc1=O)C(=O)CC(C)(C)C2,-1.17% (inactive)
24,CC(=O)c1ccc(N2Cc3ccccc3C3(CCOCC3)C2=N)cc1,-1.43% (inactive)
25,COc1ccccc1CC(=O)NC1CCCc2ccccc21 (centres undefined),1.93% (inactive)

row,Structure (SMILES),inhibition
1,Cc1cc(Nc2ccc3c(c2)OCCO3)n2nc(C)nc2n1,1.27% (inactive)
2,CCOC(=O)C(=O)Nc1ccccc1C(=O)OCC,-3.74% (inactive)
3,CCOC(=O)C1=Nc2ccccc2/C1=C\c1c(O)n(C)c(=O)n(C)c1=O,-4.93% (inactive)
4,CC(=O)Nc1cc(C(F)(F)F)ccc1OCC1CCCO1 (centres undefined),4.74% (inactive)
5,Cc1ccc(-c2cc(C(F)(F)F)n3ncc(C(=O)N4CCCCC4c4cccnc4)c3n2)cc1 (centres undefined),9.06% (inactive)
6,COc1cccc(-c2cc(C(F)(F)F)n3nc(C(=O)N4CCCCC4c4cccnc4)cc3n2)c1 (centres undefined),-1.53% (inactive)
7,CCN1CCN(C(=S)Nc2ccsc2C(=O)OC)CC1,2.48% (inactive)
8,COc1ccc(CCNC(=O)COC(=O)COc2ccc(C#N)cc2)cc1,3.53% (inactive)
9,O=C(Nc1nnc(Cc2ccccc2)s1)c1cccs1,-2.7% (inactive)
10,O=C(Nc1nnc(CCc2ccccc2)s1)c1cccs1,-0.19% (inactive)
11,Cc1ccc(Cc2cnc(NC(=O)c3ccco3)s2)cc1,-0.28% (inactive)
12,O=C(Nc1nnc(Cc2ccc(Cl)cc2)s1)c1cccs1,-8% (inactive)
13,CCOC(=O)c1oc2cccc(O)c2c1CN1CCOCC1,1.91% (inactive)
14,CC(=N/O)/C(=N\O)c1ccc(C)o1,5.71% (inactive)
15,O=C1CC(N2CCN(Cc3ccc4c(c3)OCO4)CC2)C(=O)N1c1cccc2ccccc12 (centres undefined),-7.76% (inactive)
16,CCOC(=O)c1c(NC(=O)COC(=O)c2cc(OC)c(OC)cc2[N+](=O)[O-])sc(C)c1C,0.78% (inactive)
17,O=C(Nc1ccc(Cl)cc1)N1CCCC1,1.26% (inactive)
18,O=C(Nc1cccc(Cl)c1)N1CCCC1,-2.82% (inactive)
19,N#Cc1c(-c2ccc(Cl)cc2Cl)nc2n(c1=O)CCS2,-1.19% (inactive)
20,O=C(Cn1cnc2c(nnn2-c2ccccc2)c1=O)N1CCOCC1,3.36% (inactive)
21,CCOc1ccc(-n2c(C)nc3c(cnn3-c3ccc(Cl)cc3)c2=O)cc1,-1.94% (inactive)
22,Cc1ccccc1OCC(=O)Nc1ccc(N2CCN(S(C)(=O)=O)CC2)cc1,-6.69% (inactive)
23,Cc1ccc(OCC(=O)Nc2ccc(N3CCN(C(=O)c4ccc(C)cc4)CC3)cc2)cc1,-3.04% (inactive)
24,CCOC(=O)N1CCN(c2cc(C)nc3nc(C)nn23)CC1,-2.69% (inactive)
25,CSc1cccc(NC(=O)CSc2ccc(C)cc2)c1,52.9% (inactive)

row,Structure (SMILES),inhibition
1,CCSCc1nnc(SCC(=O)Nc2cccc(C(C)=O)c2)n1C,-4.22% (inactive)
2,COc1cccc(NC(=O)CSc2nnc(C)s2)c1,-3.98% (inactive)
3,CCSCc1nnc(SCC(=O)Nc2ccc(OC)cc2)n1C,7.37% (inactive)
4,Nn1c(CN2CCCCC2)nc2ccccc2c1=O,4.4% (inactive)
5,Cc1csc(NC(=O)CS(=O)(=O)c2ccccc2)n1,-3.27% (inactive)
6,O=C(OCC(=O)N1CCCCCC1)c1ccc([N+](=O)[O-])cc1Cl,20.3% (inactive)
7,OC(COc1ccc(OCc2ccccc2)cc1)CN1CCCCC1 (centres undefined),3.57% (inactive)
8,Cc1ccccc1OCc1nnc(SCC(=O)NCc2ccco2)n1C,-6.74% (inactive)
9,Cc1ccc(S(=O)(=O)NC(CC(C)C)C(=O)Nc2nccs2)cc1 (centres undefined),-11.9% (inactive)
10,COc1ccc(CCNCC(O)Cn2ccc3ccccc32)cc1OC (centres undefined),-9.67% (inactive)
11,COc1ccccc1NCC(O)Cn1c2ccccc2c2ccccc21 (centres undefined),2.53% (inactive)
12,CC(C)N(Cc1cc2ccccc2[nH]c1=O)C(=O)c1cccnc1,-8.2% (inactive)
13,COc1ccc(S(=O)(=O)N2C(=O)/C(=C3\SC(N)=NC3=O)c3ccccc32)cc1,-3.28% (inactive)
14,COc1ccc2nc(/N=C/c3c(C)[nH]n(-c4ccc(C)cc4C)c3=O)sc2c1,6.1% (inactive)
15,CCCCOc1ccc(-c2nc(/C=N/c3nccs3)c(O)o2)cc1,25.4% (inactive)
16,COc1ccc2nc(/N=C/c3c(C)[nH]n(-c4ccc(C)cc4)c3=O)sc2c1,33% (inactive)
17,Oc1oc(-c2ccccc2)nc1/C=N/c1nccs1,-8.45% (inactive)
18,Cc1ccccc1CN1CCN(c2ccc(Cl)cc2)CC1,6.57% (inactive)
19,N/C(=N\OS(=O)(=O)c1ccc(Cl)cc1)c1cccnc1,-1.48% (inactive)
20,Cc1nn2c(N)c(C#N)cnc2c1-c1ccccc1,-6.08% (inactive)
21,COCc1nn2c(N)c(C#N)cnc2c1-c1ccccc1,4.73% (inactive)
22,O=C(NCCc1c[nH]c2ccccc12)c1cnccn1,2.35% (inactive)
23,O=[N+]([O-])c1ccc(C(O)C(CO)NC(=S)Nc2ccccc2)cc1 (centres undefined),-0.74% (inactive)
24,Cc1ccc(NC(=S)NC(CO)C(O)c2ccc([N+](=O)[O-])cc2)cc1 (centres undefined),-9.71% (inactive)
